# Some compounds were tested as several samples or in several runs, with calls that do not always agree. Active and inactive are the calls of the source. Rule for the calls: active = hit-call score of the fitted dose curve at least 0.9, where 1 is the maximum; inactive = score below 0.9.
# Experiment: ATG_TGFb_CIS: Attagene CIS-FACTORIAL HepG2 Assay for human Transforming Growth Factor (TGF) (AID 2282967)
# Conditions: HepG2 Attagene CIS TGFb reporter, mRNA transcription; actives raise or lower the signal
# Experimental: ATG_CIS is a cell-based, multiplexed-readout assay that uses HepG2, a human liver cell line, with measurements taken at 24 hours after chemical dosing in a 24-well plate.ATG_TGFb_CIS is one of 52 assay component(s) measured or calculated from the ATG_CIS assay. It is designed to make measurements of mRNA induction, a form of inducible reporter, as detected with fluorescence intensity signals by Reverse transcription polymerase chain reaction (RT-PCR) and Capillary electrophoresis technology.Data from the assay component ATG_TGFb_CIS was analyzed into 1 assay endpoint. This assay endpoint, ATG_TGFb_CIS, was analyzed with bidirectional fitting relative to DMSO as the negative control and baseline of activity. Using a type of inducible reporter, measures of mRNA for gain or loss-of-signal activity can be used to understand the reporter gene at the transcription factor-level as they relate to the gene TGFB1. Furthermore, this assay endpoint can be referred to as a primary readout, because this assay has produced multiple assay endpoints where this one serves a reporter gene function. To generalize the intended target to other relatable targets, this assay endpoint is annotated to the growth factor intended target family, where the subfamily is transforming growth factor beta.
# Human liver HepG2 cells are transiently transfected with multiple reporter transcription units (MRTUs) in 6-well plates using FuGene 6 reagent (Roche; 3 ml FuGene/1 mg DNA). The MRTU constructs are regulated by a cis-regulating element (promoter). […] A major difference between the CIS and TRANS system is that in CIS activities of endogenous TFs are measured, whereas the TRANS assay evaluates changes in activities of exogenous, chimeric NR-Gal4 proteins. […] At the end of 24 hour incubation, total RNA was isolated using TriZol reagent (Invitrogen). The isolated RNA is then reverse-transcribed using oligo(dT) primer and Mo-MLV reverse transcriptase (Invitrogen) with DNAse I (Ambion) treatment for 30 min. The one-tenth of the produced cDNA was amplified by PCR using Taq DNA polymerase (Invitrogen) and two reporter sequence-specific primers. The PCR products were fluorescently labeled by primer extension with 6-arboxyfluorescein (6-FAM) 5'-labeled reporter sequence-specific primer (2 min at 95 C, 20 s at 68 C and 10 min at 72 C) and these products were digested with 5U of HpaI (New England Biolabs) for 2h at 37 C. The fragments were purified using Qiaquick PCR columns (Qiagen), analyzed on an ABI 3130xL genetic analyzer (Applied Biosystems) with peak positions identified by using a set of X-rhodamine (ROX)-labeled MapMarker1000 molecular weight standards (BioVentures). The raw capillary electrophoresis data was processed using Attagraph software (Attagene).
SMILES,outcome,AC50
S=c1[nH]c2ccccc2s1,inactive,
Cc1cc(Cc2ccc(N)c(C)c2)ccc1N,inactive,
Oc1ccc(O)cc1,inactive,
CCCCC(CC)CO (stereo not given),inactive,
Nc1nc(Cl)nc2c1ncn2[C@H]1C[C@H](O)[C@@H](CO)O1,inactive,
CC(C)OC(=O)C(C)(C)Oc1ccc(C(=O)c2ccc(Cl)cc2)cc1,inactive,
CC(=O)OCC(COC(C)=O)OC(C)=O,inactive,
CC(=O)S[C@H](C(=O)N[C@H]1Cc2ccccc2[C@H]2CCC[C@@H](C(=O)O)N2C1=O)C(C)C,inactive,
CN(C)C(=O)NC1(c2ccccc2)CCN(CCC[C@]2(c3ccc(Cl)c(Cl)c3)CCCN(C(=O)c3ccccc3)C2)CC1,inactive,
CCN(CC)CCOc1ccc(C(=C(Cl)c2ccccc2)c2ccccc2)cc1,inactive,3.11 µM (active)
C=CCc1ccc(OC)c(OC)c1,inactive,
CC(C)(O)c1ccc(CNC(=O)c2cccnc2Oc2ccc(F)cc2)cc1,inactive,
O=C1CCCCC1,inactive,
C=CCCCCCCCCCCCC,inactive,
CC(C)(C)c1ccccc1,inactive,
O=C1O[C@H]([C@H](O)CO)C(O)=C1O,inactive,
CC(=O)[C@@]1(O)CC[C@H]2[C@@H]3CCC4=CC(=O)CC[C@]4(C)[C@H]3CC[C@@]21C,inactive,
CCCCCCCCCCCCCCOS(=O)(=O)O,,15.1 µM (active)
CCCCc1nc2cccnc2n1Cc1ccc(-c2ccccc2-c2nnn[nH]2)cc1,inactive,
CCCCCCC(C=O)=Cc1ccccc1,inactive,

SMILES,outcome,AC50
CN(C)CCCN(C)CCCN(C)C,inactive,
CCCCC(CC)COP(=O)(OCC(CC)CCCC)OCC(CC)CCCC (stereo not given),inactive,
CN(C)CCCN1c2ccccc2Sc2ccc(Cl)cc21,inactive,
O=C(O)CN(CC(=O)O)CC(=O)O,inactive,
CCCC[C@H]1CN(CC2CCOCC2)C(=O)OC12CCN(C1(C)CCN(C(=O)c3c(C)ncnc3C)CC1)CC2,inactive,
Cn1cnc2c1c(=O)[nH]c(=O)n2C,inactive,
O=NO,inactive,
CC(N)=O,inactive,
c1ccc2occc2c1,inactive,
NCCOCCOCCN,inactive,
CCC(C)N(C)C(=O)c1cc2ccccc2c(-c2ccccc2Cl)n1 (stereo not given),inactive,
CCc1cc(C2=C(C(=O)O)N(c3ccccc3C(F)(F)F)S(=O)(=O)c3ccccc32)cc2c1OCO2,inactive,
CC(=O)O,inactive,
C/C=C/c1ccc(OC)cc1,inactive,
COC(=O)CCC(=O)OC,inactive,
Cc1occc(=O)c1O,inactive,
Cc1ccc(-c2cc(C(F)(F)F)nn2-c2ccc(S(N)(=O)=O)cc2)cc1,inactive,
Oc1ccccc1O,inactive,
Nc1nc(=S)c2[nH]cnc2[nH]1,inactive,

# Source: PubChem BioAssay (EPA / NIEHS)
